Laboratory results as given in paper PMC7862700, “An all-to-all approach to the identification of sequence-specific readers for epigenetic DNA modifications on cytosine”.

Key:
Assay in all cases: DAPPL (digital affinity profiling via proximity ligation, sequencing); 10 mM Tris-HCl pH 7.5, 50 mM NaCl, 1 mM DTT, 4% glycerol, room temperature, 30 min; GST-TFs on glutathione beads, 16-mer random dsDNA library, 0.1% formaldehyde crosslink after washing; high values mean tight binding
Conditions in all cases: protein: recombinant; tags: N-terminal GST; dsDNA, one strand shown
FLI1 = molecular target: T1, FLI1 (Homo sapiens, UniProt Q01543 1-452)
T1 sequence: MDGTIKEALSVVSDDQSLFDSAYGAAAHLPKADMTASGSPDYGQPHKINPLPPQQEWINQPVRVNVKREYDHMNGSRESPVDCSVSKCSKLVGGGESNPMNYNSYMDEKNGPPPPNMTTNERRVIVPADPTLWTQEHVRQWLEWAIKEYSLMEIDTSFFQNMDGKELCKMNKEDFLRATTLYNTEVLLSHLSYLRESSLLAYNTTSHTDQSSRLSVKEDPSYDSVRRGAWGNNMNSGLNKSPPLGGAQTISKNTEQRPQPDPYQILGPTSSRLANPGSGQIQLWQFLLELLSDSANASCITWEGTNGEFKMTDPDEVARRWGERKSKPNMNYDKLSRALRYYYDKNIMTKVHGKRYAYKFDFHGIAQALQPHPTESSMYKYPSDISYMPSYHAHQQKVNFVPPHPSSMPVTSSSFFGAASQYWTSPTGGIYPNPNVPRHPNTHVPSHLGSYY
Summary of the method: (§1)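 GST fusions of human transcription factors were expressed in yeast and captured with glutathione beads. Once given DNA barcodes and pooled alongside a tag-only sample, they were incubated for 30 min at room temperature with 200 nmole of a random double-stranded 16-mer DNA library in Tris/NaCl/DTT/glycerol buffer, then washed, crosslinked (0.1% formaldehyde), proximity-ligated, PCR-amplified and sequenced on an Illumina NextSeq500. The binding signal of each hexamer is its read frequency for a factor divided by its frequency for the tag-only sample.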

ELK1 = molecular target: T2, ELK1 (Homo sapiens, UniProt P19419 1-428)
T2 sequence: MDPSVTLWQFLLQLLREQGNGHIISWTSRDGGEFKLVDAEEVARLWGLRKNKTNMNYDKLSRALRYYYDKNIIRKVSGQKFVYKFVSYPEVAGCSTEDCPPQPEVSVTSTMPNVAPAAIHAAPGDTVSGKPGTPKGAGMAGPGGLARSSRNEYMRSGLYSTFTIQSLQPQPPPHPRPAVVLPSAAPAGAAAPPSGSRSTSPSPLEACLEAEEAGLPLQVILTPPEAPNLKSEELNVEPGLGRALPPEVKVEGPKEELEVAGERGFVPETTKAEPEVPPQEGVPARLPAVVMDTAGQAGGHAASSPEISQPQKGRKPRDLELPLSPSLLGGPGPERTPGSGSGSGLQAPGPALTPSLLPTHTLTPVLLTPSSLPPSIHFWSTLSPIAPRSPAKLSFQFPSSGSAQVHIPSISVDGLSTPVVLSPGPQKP
Summary of the method: as §1

GABPA = molecular target: T3, GABPA (Homo sapiens, UniProt Q06546 1-454)
T3 sequence: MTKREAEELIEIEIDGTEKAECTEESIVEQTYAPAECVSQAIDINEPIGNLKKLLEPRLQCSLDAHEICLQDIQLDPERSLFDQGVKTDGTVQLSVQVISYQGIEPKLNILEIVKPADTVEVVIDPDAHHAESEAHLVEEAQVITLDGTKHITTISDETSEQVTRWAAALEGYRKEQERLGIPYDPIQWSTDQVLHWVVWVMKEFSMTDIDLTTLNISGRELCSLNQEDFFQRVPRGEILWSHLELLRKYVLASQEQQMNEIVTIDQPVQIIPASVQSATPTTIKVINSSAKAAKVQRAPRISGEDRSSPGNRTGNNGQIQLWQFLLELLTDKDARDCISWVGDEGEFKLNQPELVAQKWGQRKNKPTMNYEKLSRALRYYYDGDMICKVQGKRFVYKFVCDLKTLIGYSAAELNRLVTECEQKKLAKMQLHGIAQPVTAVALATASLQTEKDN
Summary of the method: as §1

ERG = molecular target: T4, ERG (Homo sapiens, UniProt P11308 1-479)
T4 sequence: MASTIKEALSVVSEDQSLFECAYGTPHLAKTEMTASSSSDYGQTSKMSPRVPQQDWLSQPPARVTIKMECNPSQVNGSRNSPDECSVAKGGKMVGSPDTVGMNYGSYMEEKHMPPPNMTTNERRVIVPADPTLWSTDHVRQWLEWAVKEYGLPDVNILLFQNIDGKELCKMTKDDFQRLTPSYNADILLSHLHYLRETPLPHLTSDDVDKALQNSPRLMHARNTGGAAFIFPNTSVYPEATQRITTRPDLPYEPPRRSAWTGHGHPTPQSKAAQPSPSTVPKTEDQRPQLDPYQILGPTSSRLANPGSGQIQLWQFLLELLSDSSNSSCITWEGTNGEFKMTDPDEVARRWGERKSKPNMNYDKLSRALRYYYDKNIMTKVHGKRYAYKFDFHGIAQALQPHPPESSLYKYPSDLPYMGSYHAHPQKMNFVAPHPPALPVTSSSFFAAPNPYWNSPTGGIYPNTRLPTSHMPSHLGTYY
Summary of the method: as §1

ELF1 = ELF1 (Homo sapiens, UniProt P32519 1-619)
Summary of the method: as §1

EHF = molecular target: T5, EHF (Homo sapiens, UniProt Q9NZC4 1-300)
T5 sequence: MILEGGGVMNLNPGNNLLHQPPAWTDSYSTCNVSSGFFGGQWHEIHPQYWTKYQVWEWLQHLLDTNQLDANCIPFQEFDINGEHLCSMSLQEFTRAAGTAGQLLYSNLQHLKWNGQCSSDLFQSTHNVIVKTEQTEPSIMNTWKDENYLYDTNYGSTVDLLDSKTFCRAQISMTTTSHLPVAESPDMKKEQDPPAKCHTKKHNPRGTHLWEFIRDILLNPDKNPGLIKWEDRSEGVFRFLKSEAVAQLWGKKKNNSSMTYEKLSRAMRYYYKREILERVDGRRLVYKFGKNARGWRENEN
Summary of the method: as §1

SPI1 = SPI1 (Homo sapiens, UniProt P17947 1-270)
Summary of the method: as §1

SPIB = SPIB (Homo sapiens, UniProt Q01892 1-262)
Summary of the method: as §1

ELK3 = molecular target: T6, ELK3 (Homo sapiens, UniProt P41970 1-407)
T6 sequence: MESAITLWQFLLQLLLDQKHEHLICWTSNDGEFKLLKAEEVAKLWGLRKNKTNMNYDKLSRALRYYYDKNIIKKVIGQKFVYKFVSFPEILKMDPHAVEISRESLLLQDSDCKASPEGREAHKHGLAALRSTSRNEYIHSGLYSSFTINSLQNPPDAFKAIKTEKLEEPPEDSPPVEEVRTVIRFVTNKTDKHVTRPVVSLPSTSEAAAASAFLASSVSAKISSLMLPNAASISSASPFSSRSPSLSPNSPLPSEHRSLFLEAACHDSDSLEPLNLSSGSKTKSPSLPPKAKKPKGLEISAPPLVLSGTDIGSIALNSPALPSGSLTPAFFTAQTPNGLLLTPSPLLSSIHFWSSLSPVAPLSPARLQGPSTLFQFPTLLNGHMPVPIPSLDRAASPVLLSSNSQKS
Summary of the method: as §1

Sequence of SPIB (Q01892 whole entry): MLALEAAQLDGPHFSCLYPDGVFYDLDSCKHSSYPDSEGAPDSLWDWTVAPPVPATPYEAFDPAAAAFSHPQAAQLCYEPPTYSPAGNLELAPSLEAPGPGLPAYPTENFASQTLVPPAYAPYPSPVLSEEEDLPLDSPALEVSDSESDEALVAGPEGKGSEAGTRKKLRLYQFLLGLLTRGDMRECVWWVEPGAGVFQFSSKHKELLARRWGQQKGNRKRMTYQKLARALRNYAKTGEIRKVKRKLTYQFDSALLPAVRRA
Sequence of ELF1 (P32519 whole entry): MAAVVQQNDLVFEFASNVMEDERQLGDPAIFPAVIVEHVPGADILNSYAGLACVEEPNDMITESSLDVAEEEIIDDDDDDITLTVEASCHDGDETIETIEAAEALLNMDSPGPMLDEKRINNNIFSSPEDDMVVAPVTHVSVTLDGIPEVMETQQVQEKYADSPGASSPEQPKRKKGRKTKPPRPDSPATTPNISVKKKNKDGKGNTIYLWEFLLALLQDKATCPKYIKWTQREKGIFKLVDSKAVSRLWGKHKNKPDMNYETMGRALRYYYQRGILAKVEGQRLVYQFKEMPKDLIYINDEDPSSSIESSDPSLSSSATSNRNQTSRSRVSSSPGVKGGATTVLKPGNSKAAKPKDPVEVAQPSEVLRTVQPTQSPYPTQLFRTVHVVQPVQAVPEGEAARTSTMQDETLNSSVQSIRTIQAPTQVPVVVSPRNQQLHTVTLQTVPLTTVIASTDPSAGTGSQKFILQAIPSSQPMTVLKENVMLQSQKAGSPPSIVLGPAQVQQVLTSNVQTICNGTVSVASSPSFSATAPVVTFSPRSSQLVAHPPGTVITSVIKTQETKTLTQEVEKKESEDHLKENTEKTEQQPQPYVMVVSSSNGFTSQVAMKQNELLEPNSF

Row | Sequence | binding signal (FLI1) | binding signal (ELK1) | binding signal (GABPA) | binding signal (ERG) | binding signal (ELF1) | binding signal (EHF) | binding signal (SPI1) | binding signal (SPIB) | binding signal (ELK3)
1 | AGCTTT | 1.21 fold enrichment (6-mer frequency, TF over GST control) | 1.2 fold enrichment (6-mer frequency, TF over GST control) | 1.13 fold enrichment (6-mer frequency, TF over GST control) | 1.12 fold enrichment (6-mer frequency, TF over GST control) | 1.2 fold enrichment (6-mer frequency, TF over GST control) | 1.11 fold enrichment (6-mer frequency, TF over GST control) | 1.16 fold enrichment (6-mer frequency, TF over GST control) | 1.04 fold enrichment (6-mer frequency, TF over GST control) | 1.13 fold enrichment (6-mer frequency, TF over GST control)
2 | AATCCT | 1.46 fold enrichment (6-mer frequency, TF over GST control) | 1.31 fold enrichment (6-mer frequency, TF over GST control) | 1.34 fold enrichment (6-mer frequency, TF over GST control) | 1.41 fold enrichment (6-mer frequency, TF over GST control) | 1.36 fold enrichment (6-mer frequency, TF over GST control) | 1.33 fold enrichment (6-mer frequency, TF over GST control) | 1.37 fold enrichment (6-mer frequency, TF over GST control) | 1.38 fold enrichment (6-mer frequency, TF over GST control) | 1.46 fold enrichment (6-mer frequency, TF over GST control)
3 | TAACTG | 1.12 fold enrichment (6-mer frequency, TF over GST control) | 1.19 fold enrichment (6-mer frequency, TF over GST control) | 1.24 fold enrichment (6-mer frequency, TF over GST control) | 1.25 fold enrichment (6-mer frequency, TF over GST control) | 1.27 fold enrichment (6-mer frequency, TF over GST control) | 1.15 fold enrichment (6-mer frequency, TF over GST control) | 1.21 fold enrichment (6-mer frequency, TF over GST control) | 1.33 fold enrichment (6-mer frequency, TF over GST control) | 1.26 fold enrichment (6-mer frequency, TF over GST control)
4 | TTCCGA | 1.64 fold enrichment (6-mer frequency, TF over GST control) | 1.62 fold enrichment (6-mer frequency, TF over GST control) | 1.43 fold enrichment (6-mer frequency, TF over GST control) | 1.66 fold enrichment (6-mer frequency, TF over GST control) | 1.44 fold enrichment (6-mer frequency, TF over GST control) | 1.71 fold enrichment (6-mer frequency, TF over GST control) | 1.62 fold enrichment (6-mer frequency, TF over GST control) | 1.44 fold enrichment (6-mer frequency, TF over GST control) | 1.68 fold enrichment (6-mer frequency, TF over GST control)
5 | CACGCT | 1.42 fold enrichment (6-mer frequency, TF over GST control) | 1.36 fold enrichment (6-mer frequency, TF over GST control) | 1.36 fold enrichment (6-mer frequency, TF over GST control) | 1.4 fold enrichment (6-mer frequency, TF over GST control) | 1.34 fold enrichment (6-mer frequency, TF over GST control) | 1.44 fold enrichment (6-mer frequency, TF over GST control) | 1.33 fold enrichment (6-mer frequency, TF over GST control) | 1.37 fold enrichment (6-mer frequency, TF over GST control) | 1.35 fold enrichment (6-mer frequency, TF over GST control)
6 | TAGCTT | 1.18 fold enrichment (6-mer frequency, TF over GST control) | 1.26 fold enrichment (6-mer frequency, TF over GST control) | 1.31 fold enrichment (6-mer frequency, TF over GST control) | 1.17 fold enrichment (6-mer frequency, TF over GST control) | 1.21 fold enrichment (6-mer frequency, TF over GST control) | 1.21 fold enrichment (6-mer frequency, TF over GST control) | 1.25 fold enrichment (6-mer frequency, TF over GST control) | 1.29 fold enrichment (6-mer frequency, TF over GST control) | 1.31 fold enrichment (6-mer frequency, TF over GST control)
7 | GAACTA | 1.39 fold enrichment (6-mer frequency, TF over GST control) | 1.39 fold enrichment (6-mer frequency, TF over GST control) | 1.34 fold enrichment (6-mer frequency, TF over GST control) | 1.32 fold enrichment (6-mer frequency, TF over GST control) | 1.3 fold enrichment (6-mer frequency, TF over GST control) | 1.37 fold enrichment (6-mer frequency, TF over GST control) | 1.41 fold enrichment (6-mer frequency, TF over GST control) | 1.32 fold enrichment (6-mer frequency, TF over GST control) | 1.37 fold enrichment (6-mer frequency, TF over GST control)
